# Source: PubChem BioAssay AID1345083 (National Center for Advancing Translational Sciences (NCATS), 2018)
# The whole screen tested about 94,000 compounds, of which about 6,200 (6.6%) were called active. Where a call stands in place of a potency, no number is given. Roughly 31% stayed inconclusive and do not appear here. Calls follow the shape of the dose curve; as a rule, active = well fitted inhibition curve with a large enough effect; inconclusive = small, poorly fitted or top-dose-only effect; inactive = flat fitted curve, though single readings scatter. For the sample, actives were picked, then their nearest neighbours and some compounds at random.
# Assay: Cytotoxic Profiling in HEK 293 Cell Line of Diverse Libraries Using Quantitative High-Throughput Screening; also: nearly all actives have a fitted effect of over 60% in size
# Details: HEK 293 viability, ATP luminescence (CellTiter-Glo), 48-72 h; series mostly up to 115 µM
# Outline: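 HEK 293 cells seeded at 250 cells/well were exposed to compound for 48 or 72 hr at 37 degree Celsius. Viability taken as ATP content by CellTiter-Glo luminescence.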
# Potency is read from the fitted curve at half-maximal effect.
row,Compound,Potency
1,CN(CCc1noc(C2CN(S(=O)(=O)c3ccccc3)C2)n1)C(=O)c1ccncc1,inactive
2,O=C(Cc1cccn1-c1ccccc1)N1CCOCC1,inactive
3,CC(C)C(=O)N1CCC(OC2CCN(Cc3ccccc3)CC2)CC1,inactive
4,COc1ccc([C@@H](NC(=O)Cc2c(F)cccc2Cl)C2CC(O)C2)cn1 (some centres not stated),inactive
5,Cc1ccc(C)c(CNC(=O)c2ccc3c(c2)N(S(=O)(=O)c2ccccc2)CC3)c1,inactive
6,CNC(=O)[C@@H]1CN(C(=O)Cn2c(=O)oc3ccccc32)C[C@H]1c1nc(C)no1,inactive
7,Cc1nn(-c2ccc(C(C)C)cc2)c(C)c1[C@@H]1C=C[C@@H](NC(=S)NCC(C)C)C1,25.1 µM (active)
8,C=CCNC(=O)C(NC(=O)c1cccc(OC)c1)C1CCN(C(=O)c2ccccc2F)CC1 (configuration not stated),inactive
9,N#Cc1ccc(S(=O)(=O)N2CC(n3cc(C(=O)NCc4ccccc4)nn3)C2)cc1,50.1 µM (active)
10,COC(=O)[C@@H]1C[C@@H](NC(=O)c2ccc(-c3nnn(C)n3)cc2)CN1C,inactive
11,CC(=O)N1Cc2ccccc2CC2(CCCCN2C)C1 (configuration not stated),inactive
12,O=C(O)CCNC(=O)Cn1nc2c(cc1=O)CCCCC2,inactive
13,COC(=O)c1cccc2nc([C@H]3CCN(Cc4ccccc4)C3)oc12,79.4 µM (active)
14,Cn1ncc2c(C(=O)Nc3ccc(F)cc3)cc(-c3ccc(Cl)cc3Cl)nc21,inactive
15,O=C(NCc1cccc(F)c1)C1CN(c2ccccc2)C(=O)N1 (configuration not stated),inactive
16,CC(=O)N1CCc2[nH]cnc2C12CCN(C(=O)c1ccc(C)c(C)c1)CC2,inactive
17,CC1=C[C@@H](CN2CCCC2)[C@H](C(C)C)C[C@H]1Cc1nnc(-c2ccc([N+](=O)[O-])cc2)o1,35.5 µM (active)
18,COc1ccccc1C(=O)N1CCC2(CCC(=O)N(Cc3ccccc3)CC2)CC1,inactive
19,CN1CCN(C2CCOC3(CCN(S(=O)(=O)c4cn(C)cn4)CC3)C2)CC1 (configuration not stated),inactive
20,Cc1ccc(C(=O)N2CCC(c3nn(-c4ccccc4)c(=O)[nH]3)CC2)cc1,inactive
21,CN1CC(=O)N(c2cccc(F)c2)Cc2c(NC3CCNCC3)ncnc21,inactive
22,COc1ccc(C(=O)N2CCCC(c3nc(-c4cnccn4)no3)CCNC(=O)CC2)c(OC)n1 (configuration not stated),inactive
23,O=C(NCc1ccco1)C1CCCN(c2cnn(Cc3ccccc3)c(=O)c2)C1 (configuration not stated),inactive
24,COc1cccc(CC(=O)NCCC2CCN(C(=O)Nc3ccc(C)cc3)CC2)c1,inactive
25,Cc1nnc(-c2cc(-c3ccccc3)ccn2)n1CCc1ccccc1,89.1 µM (active)

row,Compound,Potency
1,Cc1cccc(NC(=O)Cn2nc3n(c2=O)CCCC3)c1,inactive
2,CC(C)NC(=O)C1CCc2nnc(CNC(=O)c3ccc(Cl)cc3Cl)n21 (configuration not stated),inactive
3,O=C(O)CC1(CC(=O)N2CCN3C(=O)c4cc(-c5ccsc5)ccc4NC(=O)[C@H]3C2)CCCC1,inactive
4,COc1ccccc1N1CCN([C@@H]2[C@H](O)[C@H](CO)O[C@@H]2CNC(=O)c2ccc(F)c(Cl)c2)CC1,inactive
5,Cc1nn(-c2ccccc2)c(C)c1CN1CCCC12Cc1ccccc1CNC2=O (configuration not stated),inactive
6,O=C(Nc1ccccc1F)N1CCc2nnc(C3CC3)n2CC1,inactive
7,O=C(Cc1cccc(F)c1)N1CCCC(Cc2nncn2-c2ccccc2)C1 (configuration not stated),inactive
8,CCOc1ccc(-c2cc3c(=O)n(CCNC(=O)c4ccc(OC)cc4C)ccn3n2)cc1,inactive
9,CN(Cc1ccc(OC(F)(F)F)cc1)C(=O)C1(C)CCOCC1,inactive
10,Cc1cccc(S(=O)(=O)N2CCC(n3cnnc3C(C)C)CC2)c1,inactive
11,COc1ccc(CN2CCCC(c3[nH]ccc3C(N)=O)C2)cc1Cn1ccnc1 (configuration not stated),inactive
12,Cc1noc(C)c1S(=O)(=O)N1CCCN(c2nc3ncccc3o2)CC1,inactive
13,COc1ccc(-c2nc(C(C)C)nc3c2CCN(C(=O)Cc2ccccn2)CC3)cc1,inactive
14,COc1cccc(CN2Cc3nc(Nc4cccc(F)c4)ccc3OCC2=O)c1,89.1 µM (active)
15,CN(C)CCNC(=O)[C@H]1C[C@@](C)(C(=O)O)N(C)[C@H]1c1ccc(Cl)cc1,inactive
16,O=C(Nc1ccccc1Br)N1CCC2(CC1)SCC(=O)N2Cc1ccco1,inactive
17,COc1c(F)cccc1CN1CCOc2cc([S+](=O)([O-])N(C)C)ccc2C1,79.4 µM (active)
18,CN(C)C(=O)C1=NOC2CN(C(=O)c3ccn(C)n3)CC12 (configuration not stated),inactive
19,O=C(N1CCN(c2cc(-c3ccc(Cl)cc3)[nH]n2)CC1)C1(c2ccccc2)CC1,44.7 µM (active)
20,O=C(NCc1cccc(C(F)(F)F)c1)c1nn(CCOc2ccccc2)c2c1CNCC2,28.2 µM (active)
21,CC(C)CC(=O)N1CCC(Oc2ccccc2-c2nc(C3CCOCC3)no2)C1 (configuration not stated),inactive
22,O=C(c1ccc(Cl)cc1Cl)N1CCC(c2nnc3n2C(C(=O)N2CCN(c4ncccn4)CC2)CC3)CC1 (configuration not stated),inactive
23,COc1ccc(Nc2ccc3c(n2)CN(Cc2ccccc2C)C(=O)CO3)cn1,100 µM (active)
24,CC(C)CNC(=O)C1Cn2cccc2C(=O)N1CC(C)C (configuration not stated),inactive
25,O=[S+]1([O-])NCC2(CCN(CC3CC3)CC2)Oc2ncccc21,inactive

row,Compound,Potency
1,O=C(c1ccc2c(c1)OCO2)N1CCN(c2ccc(Cl)nn2)C(=O)C1,inactive
2,COCC(=O)N(C1CCOCC1)C1CCN(S(=O)(=O)c2ccc(F)c(F)c2)CC1,inactive
3,Cc1ncsc1C1N(C2CCN(C(=O)C3CC3)CC2)C(=O)C12CCCC2 (configuration not stated),inactive
4,CC(C)Nc1ncc(C(=O)NC2CCCN(CCc3ccccc3)C2)cn1 (configuration not stated),inactive
5,CC(=O)N1CCC(N2CCOC[C@H]2c2ncc(-c3ccc(Cl)s3)[nH]2)CC1,inactive
6,COC1CCOC2(CCN(C(=O)c3cnccn3)CC2)C1 (configuration not stated),inactive
7,Cc1cc(C)cc(-c2ccc(CN3CCCC(NC(=O)c4ccccc4)C3)cc2)c1 (configuration not stated),28.2 µM (active)
8,O=C(NC1CCCC1)NC1CC(c2nnc(CO)n2C2CC2)C1 (configuration not stated),inactive
9,COc1cc2c(cc1C(=O)N1CCC3(CCCN(C)C3=O)C1)CCC2 (configuration not stated),inactive
10,COCC1CCCCN1c1ccc(C(=O)NCCCc2ccccn2)cn1 (configuration not stated),inactive
11,Cc1cccc(Cl)c1NC(=O)Cn1c(C)cc2nc3n(c(=O)c21)CCCCC3,inactive
12,NC(=O)[C@@H]1C[C@H](Oc2ccccc2)CN1C(=O)Cc1cccc(F)c1,inactive
13,CC(=O)Nc1ccc2c(c1)nc1n2[C@@H](CNCc2ccncc2F)COC1,inactive
14,Cc1noc(C)c1S(=O)(=O)N1CCCC(c2nn[nH]n2)C1 (configuration not stated),inactive
15,O=C(NCCN[S+](=O)([O-])c1cccs1)c1ccc(-c2cccc(C(F)(F)F)c2)cc1,44.7 µM (active)
16,COc1ccc(Cl)cc1S(=O)(=O)N1CCCC(CNC(=O)c2ccco2)C1 (configuration not stated),inactive
17,CCN(CCn1cccn1)Cc1cnc(S(=O)(=O)Cc2ccccc2)n1CC(C)C,inactive
18,O=C1NC2(CCN(C(=O)c3ccccc3)C2)COc2ccccc21 (configuration not stated),100 µM (active)
19,Cc1cc(C[C@@H]2COC[C@@H]2NC(=O)CCCc2nc(-c3ccco3)no2)on1,inactive
20,COc1cccc(CNC(=O)c2cc(-c3ccc(Cl)nc3)nc3c2cnn3C)c1,inactive
21,CN(C)C1(CC2CC2)CCN(C(=O)c2ccsc2)CC1,inactive
22,Fc1ccc(CN2CCOC[C@H]2c2ncc(-c3cccnc3)[nH]2)cc1,inactive
23,COCC(=O)Nc1nc2c(s1)C[C@@H]1[C@](C)(CO)[C@H](O)CC[C@@]1(C)[C@@H]2CC(=O)NCCN1CCOCC1,inactive
24,CN(C)C(=O)c1cc(-c2cccc(C(F)(F)F)c2)c2nncn2n1,inactive
25,COc1ccc(OCc2nc(C(=O)N3CCCC(C)(CO)C3)co2)cc1 (configuration not stated),inactive

row,Compound,Potency
1,CC(C)(C)n1nnnc1C1CC2(CCOCC2)C(=O)N1Cc1cccc(F)c1 (configuration not stated),inactive
2,Cc1cnc(C)n1CCN,inactive
3,N#Cc1cccc(CN2CCCN(S(=O)(=O)c3ccccc3)CCC(=O)NCC2)c1,inactive
4,O=C(N[C@@H]1C[C@H](Cn2cc(-c3cccnc3)nn2)[C@@H](O)[C@H]1O)c1ccccc1,inactive
5,COCc1nc(C2CCN(C(=O)c3ccn[nH]3)C2)no1 (configuration not stated),inactive
6,CN1CC2(CCN(C(=O)c3ccncc3)CC2)CC1C(=O)N1CCOCC1 (configuration not stated),inactive
7,COc1cccc(Nc2n[nH]c(C(O)c3cccc(C(F)(F)F)c3)n2)c1 (configuration not stated),79.4 µM (active)
8,O=C(c1ccc(F)cc1F)N1CCN(c2cc(-c3ccc(Cl)cc3)[nH]n2)CC1,39.8 µM (active)
9,CNC(=O)[C@H]1C[C@H](Oc2cccnc2)CN1C(=O)NCCc1ccccc1,inactive
10,CC1=C[C@@H](CN2CCOCC2)[C@H](C(C)C)C[C@H]1Cc1nnc(-c2ccc([N+](=O)[O-])cc2)o1,39.8 µM (active)
11,Cc1ccccc1S(=O)(=O)N1CCCC(CCC(=O)NCC2CCCCC2)C1 (configuration not stated),39.8 µM (active)
12,COc1ccc(-c2nnc3n2CCN(C(=O)c2cccc(OC)c2)C3)cc1,inactive
13,COc1ccccc1C(=O)N1CCC(n2cnnc2C2CC2)CC1,inactive
14,O=C(NCCOc1ccccc1)c1nc2c(o1)CCN(CC1CCCCC1)CC2,100 µM (active)
15,COc1cccc(NC(=O)c2cnc3n[nH]c(-c4ccc(OC)cc4C)c3n2)c1,100 µM (active)
16,O=C(Cc1cccnc1)N1CCc2onc(-c3ccc(F)c(F)c3)c2C1,inactive
17,O=C(CC1CCN(C(=O)c2ccccc2)C1)NC1CC1 (configuration not stated),inactive
18,O=C(C1CCCN(Cc2cccc(-c3ccc(F)cc3F)c2)C1)N1CCCCC1 (configuration not stated),31.6 µM (active)
19,c1ccc(CO[C@@H]2CO[C@H]3[C@@H]2OC[C@@H]3n2nnnc2SCc2ccco2)cc1,89.1 µM (active)
20,COc1cc(NC(=O)C2Cn3cccc3C(=O)N2)cc(OC)c1 (configuration not stated),inactive
21,O=C(N1CCC(Cc2nc(-c3ccccc3)n[nH]2)C1)C1(c2ccccc2)CC1 (configuration not stated),44.7 µM (active)
22,COCc1nc(C2CCN(C(=O)c3ccoc3)C2)no1 (configuration not stated),inactive
